Compound activity deposited in PubChem by National Center for Advancing Translational Sciences (NCATS).
In the library only some 5.5% were active in any assay of this set; here they are far more common.
VP16 counter – counter-screen for ROR gamma inhibitors: Gal4-VP16 reporter. 3.5% of 310,000 active. Potency, µM (highest dose often 53.6 µM), for the others: top-dose activity, negative = inhibition, most hits filed as inhibitors. Drosophila S2 Gal4-VP16 UAS-luciferase, luminescence, 20 h;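 also: Gal4-VP16 expression switched on by copper sulfate through the metallothionein promoter; potency is read from the fitted curve at half-maximal effect; % is scaled to controls: 0 for no effect and ±100 for the full control effect; nearly all actives have a fitted effect of over 50% in size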
CBFb RUNX1 block – blocks binding between human CBF-beta and RUNX1; 230,000 tested, under 10 active; AlphaScreen CBFb-His/RUNX1-biotin binding, biochemical; Q01196+Q13951; AID 1477; Potency, µM (series often up to 59.8 µM), for the others: at the top dose activity, negative = inhibition, actives largely listed as inhibitors; also: % of control where 0% means no effect
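AlphaScreen binding: CBFb-His and RUNX1-biotin (30 nM each) preincubated 20 min, compound added for 15 min, then nickel and streptavidin beads for 90 min, all at room temperature. Disruption of the interaction by any mechanism counts as activity.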
MBNL1-CUG inh – blocks human MBNL1 binding to CUG repeat RNA; Q9NR56; TR-FRET MBNL1-His/biotin-(CUG)12 binding, 665/545 ratio; Potency, µM (top dose mostly 57.5 µM), without a hit: top-dose activity change, negative = inhibition, hits mostly inhibitors; 0.036% of 280,000 active; AID 2675; active = well fitted inhibition curve with a large enough effect in the signal ratio, with a control signal flat, not every such curve was filed as active; inconclusive = small, poorly fitted or top-dose-only effect, or effect the other way, or a change in a side signal; inactive = no such curve, though single readings can be large or run the other way; the % refers to the signal ratio; also: potency is read from the fitted curve at half-maximal effect; % is scaled to controls: 0 for no effect and ±100 for the full control effect
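Ratiometric TR-FRET (665 over 545 nm, excitation 340 nm) tracks disruption of MBNL1-His/biotin-(CUG)12 complex after 60 min at room temperature, with compounds at 92 nM to 58 uM final.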
Six1-Eya2 inh – inhibitors of human Six1/Eya2 interaction. Q15475+O00167. AlphaScreen GST-Six1/His-Eya2 binding, biochemical; hits give low values. activity change, % (test concentration not listed). 0.56% of 360,000 active. AID 651725; in the data active = activity change below about -65%; inconclusive = mostly about -30% to -63%; also: % is scaled to controls: 0 for no effect and ±100 for the full control effect
Target sequence (O00167 whole entry, looked up): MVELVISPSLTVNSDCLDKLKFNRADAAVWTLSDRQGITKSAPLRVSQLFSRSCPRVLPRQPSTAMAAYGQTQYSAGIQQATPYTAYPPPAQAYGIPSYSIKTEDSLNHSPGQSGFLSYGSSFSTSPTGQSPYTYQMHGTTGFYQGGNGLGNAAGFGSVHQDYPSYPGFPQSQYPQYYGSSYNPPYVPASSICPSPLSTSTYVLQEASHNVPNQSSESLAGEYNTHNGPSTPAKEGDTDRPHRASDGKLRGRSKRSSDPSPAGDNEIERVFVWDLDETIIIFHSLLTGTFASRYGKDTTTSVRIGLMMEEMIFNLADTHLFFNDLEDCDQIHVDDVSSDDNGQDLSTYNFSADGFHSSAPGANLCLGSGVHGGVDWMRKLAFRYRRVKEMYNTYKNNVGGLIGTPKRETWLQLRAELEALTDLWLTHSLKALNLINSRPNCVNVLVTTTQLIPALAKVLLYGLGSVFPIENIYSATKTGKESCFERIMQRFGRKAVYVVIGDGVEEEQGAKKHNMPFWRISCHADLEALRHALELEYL
Target sequence (Q15475 whole entry, looked up): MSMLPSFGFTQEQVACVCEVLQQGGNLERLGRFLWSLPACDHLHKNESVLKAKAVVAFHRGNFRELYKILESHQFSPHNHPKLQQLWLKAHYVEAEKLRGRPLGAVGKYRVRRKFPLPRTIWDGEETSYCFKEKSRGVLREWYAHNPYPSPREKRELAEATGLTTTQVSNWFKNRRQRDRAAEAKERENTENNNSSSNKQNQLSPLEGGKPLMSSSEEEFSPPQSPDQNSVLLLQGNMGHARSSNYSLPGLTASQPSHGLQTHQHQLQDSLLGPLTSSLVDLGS
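AlphaScreen with GST-Six1 and His-Eya2 (5X mix: 250 nM and 500 nM), glutathione donor and nickel acceptor beads; buffer 50 mM Tris pH 8.0, 300 mM NaCl, 1 mM TCEP; 1 h at 37 C in the dark.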
CtBP-E1A inh – blocks the CtBP interaction with E1A | AlphaScreen GST-E1A/His-CtBP binding, 1536-well; hits give low values | activity change, % (concentration not given with the values) | 0.49% of 340,000 active | AID 651724; in the data active = activity change below about -65%; inconclusive = mostly about -30% to -63%; also: % is scaled to controls: 0 for no effect and ±100 for the full control effect
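In 5 uL wells, 23 nL compound meets equimolar GST-E1A and His-CtBP (5X stock 125 nM each) for 2 h, 37 °C. Beads (5X, 50 ug/mL) then 1 h, 37 °C, dark.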
RORgamma inh – inhibitors of mouse ROR gamma transcriptional activity; AID 2551; Potency, µM (highest dose often 53.6 µM), inactives show at the highest dose activity change, negative = inhibition, hits mostly inhibitors; Drosophila S2 Gal4-RORgamma UAS-luciferase reporter, 20 h; 5.4% of 310,000 active; P51450; also: potency is read from the fitted curve at half-maximal effect; % is scaled to controls: 0 for no effect and ±100 for the full control effect; nearly all actives have a fitted effect of over 60% in size
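Read-out: Photinus luciferase luminescence; inhibitors lower reporter signal. Insect Schneider cells with Gal4-ROR gamma fusion under metallothionein promoter, UAS reporter; 700 uM final copper sulfate induction, 20 hr, ambient temperature.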
* marks the source's active call; other numbers are inactive results; ! = a repeat was not active; [ ] = another dose, or the depositor's remark. Unless noted, calls follow the shape of the dose curve; as a rule, active = well fitted curve in the direction sought with a large enough effect; inconclusive = small, poorly fitted or top-dose-only effect, or another doubt; inactive = no such curve, though single readings can be large; an effect the other way counts as inactive or inconclusive.

Screening CCN(c1ccccc1)S(=O)(=O)c1ccc(C(=O)N2CCN(c3ccccc3F)CC2)cc1 returned Six1-Eya2 inh -1 and CtBP-E1A inh 0.
For CCOC(=O)c1c(NC(=O)C(=O)N/N=C/c2ccccc2OC)sc2c1CCCCC2 the results were VP16 counter -4%, CBFb RUNX1 block -4%, MBNL1-CUG inh 1%, Six1-Eya2 inh 1, CtBP-E1A inh 10 and RORgamma inh -8%.
For COCCNC(=S)N/N=C(\C)c1ccc2cc(OC)ccc2c1 the results were VP16 counter 1µM*, CBFb RUNX1 block 6%, MBNL1-CUG inh inconclusive, Six1-Eya2 inh inconclusive, CtBP-E1A inh -25 and RORgamma inh 1µM*.
For N#C/C(=C\c1ccc(O)c(O)c1)C(=O)NCCCc1ccccc1 the results were VP16 counter 11µM*, CBFb RUNX1 block inconclusive, MBNL1-CUG inh 47%, Six1-Eya2 inh 1, CtBP-E1A inh inconclusive and RORgamma inh 22µM*!.
For CC1=C/C(=N\NC(=S)NCc2ccccc2)CC1 the results were VP16 counter 3.2µM*, CBFb RUNX1 block 16%, MBNL1-CUG inh -2%, Six1-Eya2 inh -12, CtBP-E1A inh -5 and RORgamma inh 0.56µM*.
`Cc1cc(N2CCOCC2)ccc1/C=C\[N+](=O)[O-]` gave VP16 counter 10µM*, CBFb RUNX1 block 6%, MBNL1-CUG inh 9%[11.5 µM], Six1-Eya2 inh 2, CtBP-E1A inh 5 and RORgamma inh 6.3µM*.
Screening CCN(C1CCCCC1)S(=O)(=O)c1ccc(S(=O)(=O)NCc2ccncc2)cc1 returned VP16 counter 18µM*, CBFb RUNX1 block 1%, MBNL1-CUG inh -1%, Six1-Eya2 inh 3, CtBP-E1A inh 6 and RORgamma inh -1%.
Screening CC(C)CCNC(=S)NC1CCCC1 returned VP16 counter inconclusive, CBFb RUNX1 block 0%, MBNL1-CUG inh -12%, Six1-Eya2 inh -1, CtBP-E1A inh 2 and RORgamma inh 2.8µM*.
`O=C(CCCc1nc(-c2ccccc2Cl)no1)NC1CCCC1` gave VP16 counter inconclusive, MBNL1-CUG inh 5%, Six1-Eya2 inh 3 and RORgamma inh 8.9µM*.
O=C(COC(=O)Cn1cnc2ccccc21)Nc1ccc(F)c(F)c1 was read as Six1-Eya2 inh 0 and CtBP-E1A inh -5.
`O=C(Cc1ccc(Cl)c(Cl)c1)NNC(=S)NCC1CCCO1` (centres undefined) gave VP16 counter -14%, MBNL1-CUG inh -2%, Six1-Eya2 inh 1, CtBP-E1A inh -11 and RORgamma inh inconclusive.
Cc1ccc2c(Cl)cc(Cl)c(OCC(=O)NC(C)(C)C)c2n1 was read as VP16 counter inconclusive, CBFb RUNX1 block 4%, MBNL1-CUG inh 3%, Six1-Eya2 inh 5, CtBP-E1A inh -13 and RORgamma inh 7.1µM*.
`Cc1cccc(NC(=S)Nc2cccc(C)n2)n1` gave VP16 counter 6.3µM*, CBFb RUNX1 block 14%, MBNL1-CUG inh -5%, Six1-Eya2 inh -10, CtBP-E1A inh -6 and RORgamma inh inconclusive.
Cc1ccc2nc(/C(C#N)=C\c3ccc(N4CCOCC4)o3)[nH]c2c1 was read as VP16 counter -1%, CBFb RUNX1 block -8%, MBNL1-CUG inh inconclusive, Six1-Eya2 inh inconclusive, CtBP-E1A inh 2 and RORgamma inh inconclusive.
`O=C(NC(=S)Nc1cccc2c(O)cccc12)c1ccco1` gave VP16 counter -10%, MBNL1-CUG inh inconclusive, Six1-Eya2 inh -11, CtBP-E1A inh -15 and RORgamma inh -2%.
`CC1CCCCC1NC(=O)CCNS(=O)(=O)c1ccc2c(c1)CCC(=O)N2` (centres undefined) gave VP16 counter -4%, MBNL1-CUG inh -3%, Six1-Eya2 inh -1 and RORgamma inh 3%.
Screening O=C(CN1CCN(S(=O)(=O)c2ccc(F)c(Cl)c2)CC1)N1CCOCC1 returned Six1-Eya2 inh 2 and CtBP-E1A inh 9.
`COc1ccc(-c2ccc(CN3C(C)C(=O)N(Cc4cn(CCC5OCCO5)nn4)CCS3(=O)=O)cc2)cc1` (centres undefined) gave Six1-Eya2 inh -12 and CtBP-E1A inh 2.
`CCOc1ccccc1NC(=S)NC(=O)CCCOc1ccc(Cl)cc1Cl` gave VP16 counter 22µM*, CBFb RUNX1 block 14%, MBNL1-CUG inh 2%, Six1-Eya2 inh -3, CtBP-E1A inh 0 and RORgamma inh 5µM*.
`S=C(NCc1cccnc1)Nc1ccc2c(c1)OCO2` gave VP16 counter 1%, MBNL1-CUG inh -6%, Six1-Eya2 inh 1, CtBP-E1A inh 5 and RORgamma inh -12%.
CCC(C(=O)NC1CCCC1)N(C(=O)Cn1nnc(-c2ccc(C)o2)n1)c1ccc(F)cc1 (centres undefined) was read as VP16 counter inconclusive, MBNL1-CUG inh -2%, Six1-Eya2 inh 3, CtBP-E1A inh -11 and RORgamma inh -37%.
Screening Cc1ccc(C(=O)CSc2nccn2-c2ccccc2)cc1 returned VP16 counter inconclusive, CBFb RUNX1 block -17%, MBNL1-CUG inh -6%, Six1-Eya2 inh -15, CtBP-E1A inh -2 and RORgamma inh 10µM*.
Screening Cc1ccc(C(=O)Nc2nc3ccc(S(C)(=O)=O)cc3s2)s1 returned VP16 counter inconclusive, CBFb RUNX1 block 3%, MBNL1-CUG inh 46%, Six1-Eya2 inh 2, CtBP-E1A inh -2 and RORgamma inh 3.2µM*.
`O=C(CCCCn1c(=S)[nH]c2ccsc2c1=O)NCc1ccc2c(c1)OCO2` gave VP16 counter -21%, CBFb RUNX1 block inconclusive, Six1-Eya2 inh -10, CtBP-E1A inh 2 and RORgamma inh 14µM*.
For Cc1ccc(OCC(=O)Nc2ccc(O)c(-c3nc4ccccc4o3)c2)cc1 the results were VP16 counter -5%, CBFb RUNX1 block 9%, MBNL1-CUG inh inconclusive, Six1-Eya2 inh 9, CtBP-E1A inh 4 and RORgamma inh 0%.
For Cc1csc(NC(=O)CSc2nnc(-c3ccccc3)o2)n1 the results were VP16 counter -15%, CBFb RUNX1 block -6%, MBNL1-CUG inh 1%, Six1-Eya2 inh -1, CtBP-E1A inh -5 and RORgamma inh inconclusive.
COc1cccc(C2C=C(c3ccc(Br)s3)Nc3ncnn32)c1OC (centres undefined) was read as VP16 counter inconclusive, CBFb RUNX1 block 2%, MBNL1-CUG inh 197%, Six1-Eya2 inh -20, CtBP-E1A inh -20 and RORgamma inh -119%.
